# Assay outcomes from PubChem BioAssay.
# Sampled rows, rich in hits. Any-hit rate of the full collection: about 12%.
# HP1b chromo inh = HTS for Inhibitors of HP1-beta Chromodomain Interactions with Methylated Histone Tails; Potency, µM (highest dose often 114 µM), for the others: at the top dose activity change, negative = inhibition, usual class: inhibitors; Chromobox protein homolog 1 (Homo sapiens), P83916; AID 540317, 2011; hit rate 0.56% among 390,000; AlphaScreen HP1-beta / biotin-H3K9me3 peptide binding; also: nearly all actives have a fitted effect of over 70% in size
#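 AlphaScreen: HP1-beta (50 nM) preformed 30 min with biotin-H3(1-18)K9me3 peptide (50 nM) in PBS pH 7.4, 0.01% Tween-20. Compound added for 30 min at RT, then streptavidin donor/nickel chelate acceptor beads (10 ug/mL) for 30 min.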
# JMJD2A Tudor inh = qHTS Assay for Inhibitors of JMJD2A-Tudor Domain; Lysine-specific demethylase 4A (Homo sapiens), O75164; AlphaScreen JMJD2A-Tudor / H3K4me3 peptide binding; Potency, µM (doses to about 114 µM), inactives show at the highest dose activity change, negative = inhibition, most hits filed as inhibitors; hit rate 4.4% among 390,000; also: % is scaled to controls: 0 for no effect and ±100 for the full control effect; nearly all actives have a fitted effect of over 50% in size
# G9a block = qHTS Assay for Inhibitors of Histone Lysine Methyltransferase G9a; Histone-lysine N-methyltransferase EHMT2 (Homo sapiens), Q96KQ7; G9a H3K9 monomethylation, AlphaScreen, 2 h; Potency, µM (highest dose often 102 µM), for inactives: at the highest dose activity, negative = inhibition, hits mostly inhibitors; hit rate 8.8% among 350,000; AID 504332, 2011; also: % is scaled to controls: 0 for no effect and ±100 for the full control effect; nearly all actives have a fitted effect of over 75% in size
#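 AlphaScreen detection with an anti-monomethyl H3K9 antibody quantified product after a 2 h room-temperature reaction containing 500 nM biotinylated H3K9 peptide, 20 µM SAM and 20 nM enzyme, which had been preincubated 15 min with compound.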
# PLK1 PBD block = qHTS for Inhibitors of PLK1-PDB (polo-like kinase 1 - polo-box domain): Primary Screen | hit rate 2.8% among 360,000 | Plk1 PBD binding of FITC phosphopeptide, fluorescence polarization | Potency, µM, without a hit: max response, negative = inhibition, usual class: inhibitors | Serine/threonine-protein kinase PLK1 (Homo sapiens), P53350; also: series mostly up to about 57 µM; % is scaled to controls: 0 for no effect and ±100 for the full control effect; nearly all actives have a fitted effect of over 65% in size
# Target sequence (P53350 whole entry, looked up, the tested form may be a part): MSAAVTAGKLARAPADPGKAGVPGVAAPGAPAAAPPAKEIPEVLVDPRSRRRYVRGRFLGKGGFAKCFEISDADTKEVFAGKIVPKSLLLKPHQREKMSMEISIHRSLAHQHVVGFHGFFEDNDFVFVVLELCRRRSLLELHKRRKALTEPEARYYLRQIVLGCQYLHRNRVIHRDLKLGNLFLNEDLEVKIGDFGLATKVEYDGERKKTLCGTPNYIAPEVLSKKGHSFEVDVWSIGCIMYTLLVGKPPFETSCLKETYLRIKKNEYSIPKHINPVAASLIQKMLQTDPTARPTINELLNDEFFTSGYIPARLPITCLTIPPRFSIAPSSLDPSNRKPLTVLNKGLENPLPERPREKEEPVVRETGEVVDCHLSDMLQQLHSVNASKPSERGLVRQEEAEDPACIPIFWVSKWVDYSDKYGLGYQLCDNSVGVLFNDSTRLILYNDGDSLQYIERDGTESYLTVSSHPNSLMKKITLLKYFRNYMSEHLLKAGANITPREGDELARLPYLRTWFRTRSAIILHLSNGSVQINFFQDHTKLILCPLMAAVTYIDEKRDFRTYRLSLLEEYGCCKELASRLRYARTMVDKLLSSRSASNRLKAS
# Sfp inh = qHTS Assay for Inhibitors of Bacillus subtilis Sfp phosphopantetheinyl transferase (PPTase); 4'-phosphopantetheinyl transferase ffp (Bacillus subtilis), Q9F4F7; Biochemical Sfp PPTase activity, qHTS; Potency, µM, for inactives: largest response in the series, negative = inhibition, usual class: inhibitors; hit rate 3.5% among 310,000; AID 1490, 2009;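 also: the enzyme is Sfp with the accession as filed and its product quenches rhodamine fluorescence; 0% = enzyme reaction without inhibitor and -100% = no enzyme wells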
#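 Fluorescence-quenching assay: 15 nM Sfp-PPTase preincubated 15 min at room temperature with compound, then 5 uM rhodamine-CoA and 12.5 uM BHQ-2-labelled YbbR peptide added. Fluorescence (ex 525/em 598 nm) read at start and after 30 min; difference gives rate.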
# BAZ2B inh = qHTS Assay for Inhibitors of BAZ2B; AID 504333, 2011; Bromodomain adjacent to zinc finger domain protein 2B (Homo sapiens), Q9UIF8; Potency, µM (highest dose often 114 µM), for inactives: at the highest dose activity change, negative = inhibition, hits mostly inhibitors; hit rate 4.4% among 360,000; AlphaScreen BAZ2B-H3K14Ac peptide displacement; also: % is scaled to controls: 0 for no effect and ±100 for the full control effect; nearly all actives have a fitted effect of over 60% in size
#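 Inhibition is scored as reduced AlphaScreen emission. The BAZ2B/b-H3(5-23)K14Ac complex (50 nM each) in PBS pH 7.4, 0.01% Tween-20 meets compound (up to 110 uM) for 30 min at RT before bead addition.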
# * hit, by the source's call; u = inconclusive; x = not tested or not shown; [ ] = remark or other dose. Calls follow the shape of the dose curve; as a rule, active = well fitted curve in the direction sought with a large enough effect; inconclusive = small, poorly fitted or top-dose-only effect, or another doubt; inactive = no such curve, though single readings can be large; an effect the other way counts as inactive or inconclusive. Potency is read from the fitted curve at half-maximal effect.
SMILES,HP1b chromo inh,JMJD2A Tudor inh,G9a block,PLK1 PBD block,Sfp inh,BAZ2B inh
O=C(NNS(=O)(=O)c1ccccc1)c1sccc1-n1cccc1,34%,-10%,-11%,-6%,3%,u
Nc1c(C(=O)NC2CCCCC2)c2nc3ccccc3nc2n1/N=C/c1ccco1,x,x,19%[59 µM],x,-4%,x
COc1ccc(NS(=O)(=O)c2ccc(N3CCCC3)c(NC(=S)Nc3ccc(SC(F)F)cc3)c2)cc1,11µM*,56µM*,u,4.7µM*,18µM*,u
c1ccc2cc(N3CCCCC3)ccc2c1,28%[57 µM],-30%,x,0%,x,x
CC(=O)N(Cc1ccco1)c1nc(C(=O)Nc2ccc(Cl)cc2)c(C)s1,u,-23%,u,u,20µM*,-13%
CC(Cc1cccnc1)NC(=O)c1ccccc1OC1CCN(S(C)(=O)=O)CC1 (stereo unspecified),53%,-3%,9%,1%,11%,10%
COc1cc(F)c(S(=O)(=O)N2CCCN(S(=O)(=O)c3ccc4c(c3)OCCO4)CC2)c(F)c1,x,-16%,x,x,x,x
CCN(C(=O)CSc1nc2ccccc2n1Cc1cc(C)ccc1C)c1ccccc1,-14%,-13%,-13%[59 µM],x,x,-26%
Cc1cc(C)n(-c2cc(O)c(-n3nc(C)cc3C)cc2O)n1,u,22µM*,28µM*,-19%,-6%,-16%
CC(=O)C1=C(C)Nc2cc(C(F)(F)F)ccc2S1,-4%,-22%,22µM*,u,56µM*,11%
O=C(C=P(c1ccccc1)(c1ccccc1)c1ccccc1)c1ccccc1-c1ccccc1C(=O)C=P(c1ccccc1)(c1ccccc1)c1ccccc1,u,45µM*,x,u,x,x
N#Cc1c(-c2cccs2)cc(-c2cccs2)[nH]c1=O,20%,-3%,8%,-8%,-30%,-1%
c1cncc(-c2nc3ccccn3c2Nc2ccc3c(c2)OCCO3)c1,-10%,u,u,-14%,14%,u
Clc1ccc(CN2CCN(c3ncnc4scc(-c5cccs5)c34)CC2)cc1,-11%,-7%[57.1 µM],32µM*,-8%,-13%,-35%
O=C(COC(=O)Cn1nnc2ccccc21)NC1CCCC1,7%,-12%,0%,-1%,5%,3%
Cn1c(C(=O)NCc2ccc(F)cc2)cc2c(=O)n(C)c3ccccc3c21,38%,-10%,-3%[59 µM],x,x,-27%
CCn1c(=S)[nH]c2c(=O)n(C)c(=O)n(C)c21,u,5µM*,x,-16%,x,x
O=C(NCCC(=O)N1CCN(c2ccc(F)cc2)CC1)c1ccco1,-4%,-28%,50µM*,-10%,x,10%
CC1=NN(C(N)=S)C(=O)C1N=Nc1ccc(F)cc1 (stereo unspecified),39%,-14%,u,u,-26%,0%
COc1ccccc1C(=O)NC(=O)COC(=O)c1cc[n+]([O-])cc1,18%,-14%,10%[0.501 µM],-2%,x,12%
CCN(CC)c1ccc(S(=O)(=O)N2CCCCC2)cc1NC(=O)C1CSC2(C)CCC(=O)N12 (stereo unspecified),16%,-25%,4%[59 µM],3%,x,-15%
CN(C)c1ccc(/C=N/c2cc(-c3ccccc3)nn2-c2ccccc2)cc1,-23%,u,u,2%,4%,10µM*
CC1CN2C(c3ccc(Cl)cc3)=CSC2=N1 (stereo unspecified),17%,-24%,45µM*,-26%,-9%,-5%
Cc1cccc(N2CCN(C(=O)CCc3c(C)nc4ncnn4c3C)CC2)c1C,14%,-15%,-4%[59 µM],x,x,-4%
Cc1sc2ncn(CC(=O)NCc3ccco3)c(=O)c2c1-c1ccc(F)cc1,8%,-32%,u,-20%,18µM*,u
SMILES,HP1b chromo inh,JMJD2A Tudor inh,G9a block,PLK1 PBD block,Sfp inh,BAZ2B inh
COc1cc2c(cc1OC)[C@@H](Cc1ccc(OCCC#N)cc1)N(C)CC2,7%,-2%,35µM*,-15%,13%,5%
COc1ccc(C(c2c(C)[nH]n(C(N)=S)c2=O)C(C#N)C#N)cc1 (stereo unspecified),24%,-7%,u,21µM*,u,5%
CC(=O)c1ccc(NC(=S)N2CCCCCC2)cc1,32%,-3%,-30%,-10%,7%,-26%
CCC1(c2ccc(OC)cc2)NC(=O)N(C)C1=O (stereo unspecified),x,x,x,x,6%,x
COCCNC(=O)c1ccccc1NC(=O)c1ccccc1SC,17%,-6%,4.5µM*,-4%,56µM*,-13%
COc1ccc(CCC(=O)N2CCN(c3ccc([N+](=O)[O-])cc3)CC2)cc1OC,44%,-24%,18%,-11%,9%,-1%
COc1ccc(C(=O)NCCCN2CCOCC2)cc1OC,27%,-6%[57.1 µM],2%[12.7 µM],-4%,23%,5%
O=S(=O)(c1ccccc1)N1CCN(c2nc(-c3ccc(F)cc3)nc3cc(Cl)ccc23)CC1,65%,-11%,x,x,x,x
CCOc1ccc(CNC(=O)C2CCN(S(=O)(=O)c3cn(C)cn3)CC2)cc1OC,-13%,0%,u,x,x,-12%
COC(=O)c1c(NC(C)=O)sc2c1CCCC2,33%,3%,-26%[59 µM],-3%,-13%,-12%
O=C(COS(=O)c1ccccc1)Nc1cc(Cl)ccc1N1CCOCC1 (stereo unspecified),16%,-16%,3%[59 µM],-12%,-9%,-16%
C/C(=N\Nc1nc2ccccc2[nH]1)c1ccc(Cl)s1,-11%,u,20µM*,-8%,-10%,u
CCOC(=O)[C@]12CCC=C1N(Cc1ccccc1)C(=O)[C@H](CC(=O)NCc1ccccc1)C2,x,x,x,-5%,x,x
COC(=O)C/C=N/N=C1/NC(=O)/C(=C/C(=O)O)S1,90%,50µM*,45µM*,-2%,u,-33%
CC1CCC(N2CCN(S(=O)(=O)Cc3ccccc3)CC2)CC1 (stereo unspecified),71µM*,22µM*,25µM*,4%,-7%,50µM*
COc1cccc(NC(=O)CSc2nnc(Cc3cccn3C)n2-c2ccc(F)cc2)c1,13%,u,u,-5%,-15%,50µM*
